This passage reports growth results from PubChem BioAssay (NCI).

Holding throughout (experiment): NCI-60 one-dose screen, 48 h (100 = growth as untreated, 0 = no growth, -100 = all killed)
The test system of one assay is SK-MEL-2 melanoma. Conditions: 10 µM unless noted.
In a further assay the test system is EKVX NSCLC. The note with it: 10 µM unless noted.
Another assay deals with SN12C renal. Conditions: 10 µM unless noted.
For the next assay, the system named is UO-31 renal. The note with it: 10 µM unless noted.
The subject of another assay is TK-10 renal. Conditions: 10 µM unless noted.
Another assay concerns ACHN renal. Conditions: 10 µM unless noted.
In a further assay the test system is CAKI-1 renal. The note with it: 10 µM unless noted.
For a further assay, the system named is A498 renal. The note with it: 10 µM unless noted.
A further assay relates to CCRF-CEM leukemia. The note with it: 10 µM unless noted.
The subject of a further assay is MOLT-4 leukemia. The note with it: 10 µM unless noted.
For a further assay, the system named is SR leukemia. Conditions: 10 µM unless noted.
The subject of another assay is RPMI-8226 leukemia. The note with it: 10 µM unless noted.
Another assay deals with OVCAR-8 ovarian. The note with it: 10 µM unless noted.
Another assay relates to OVCAR-5 ovarian. The note with it: 10 µM unless noted.
The test system of another assay is SK-OV-3 ovarian. Conditions: 10 µM unless noted.
A further assay concerns IGROV1 ovarian. The note with it: 10 µM unless noted.
The test system of a further assay is OVCAR-3 ovarian. Conditions: 10 µM unless noted.
Another assay relates to HS 578T breast. The note with it: 10 µM unless noted.
Another assay relates to NCI/ADR-RES ovarian. Conditions: 10 µM unless noted.
The test system of another assay is OVCAR-4 ovarian. Conditions: 10 µM.

Structures are written as SMILES. This is part of a sample that, as a whole, favours compounds with a hit. Of some 83,000 tested, about 20% had one in any assay.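 Plates (96-well) were seeded with cells, treated with compound at one concentration, and incubated for 48 hours before percent growth was determined.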 A number with no mark means an inactive call. Calls of active or inactive are those of the source. The calls were made as follows: active = growth percent below 10; inactive = the rest.

For the molecule `CCOC(=O)c1cc(C#N)n2ncc3ccccc3c12`, the growth in the assay on SK-MEL-2 melanoma was 108%; in the assay with EKVX NSCLC, 94.9%; with SN12C renal it was 95.3%; in the assay with UO-31 renal it was 84.1%; with TK-10 renal, 91.4%; in the assay on ACHN renal, 91.6%. Further, the growth in the assay on CAKI-1 renal was 86.5%; in the assay on A498 renal, 72.4%; in the assay on CCRF-CEM leukemia, 106%; in the assay with MOLT-4 leukemia, 89.7%; with SR leukemia, 98.4%; with RPMI-8226 leukemia, 105%. The growth in the assay with OVCAR-8 ovarian was 97.7%; with OVCAR-5 ovarian it was 84.7%; in the assay on SK-OV-3 ovarian, 107%; in the assay on IGROV1 ovarian, 92.4%; in the assay on OVCAR-3 ovarian it was 103%; in the assay on HS 578T breast it was 98.3%. For the same molecule, the growth in the assay with NCI/ADR-RES ovarian is 97.7%.
Turning to `COc1ccc(-c2c(C)nn3c(NCCN4CCOCC4)cc(C)nc23)cc1OC`, the growth in the assay with SK-MEL-2 melanoma is 104%; with EKVX NSCLC, 83.9%; in the assay on SN12C renal, 100%; in the assay with UO-31 renal, 104%; in the assay with TK-10 renal, 102%; with ACHN renal, 106%. Also, the growth with CAKI-1 renal was 75.2%; in the assay on A498 renal, 78%; in the assay on CCRF-CEM leukemia it was 97.6%; in the assay on MOLT-4 leukemia it was 90.2%; with SR leukemia, 79.8%; with RPMI-8226 leukemia it was 105%. In addition, the growth is 103% in the assay with OVCAR-8 ovarian; 94.3% in the assay on OVCAR-5 ovarian; 101% in the assay with SK-OV-3 ovarian; 117% with IGROV1 ovarian; 103% in the assay on OVCAR-3 ovarian; 79% with HS 578T breast.
For `CC(C)=CCC[C@](C)(O)[C@H]1CC[C@]2(C)[C@@H]1CC[C@@H]1[C@@]3(C)CC/C(=N/O)C(C)(C)[C@@H]3CC[C@]12C`, the growth in the assay on SK-MEL-2 melanoma was -23.2% [100 µM] (active); with EKVX NSCLC it was 2.6% [100 µM] (active); in the assay with SN12C renal it was -42.4% [100 µM] (active); in the assay with UO-31 renal, -17.7% [100 µM] (active); in the assay with TK-10 renal it was -39.1% [100 µM] (active); with ACHN renal, -72% [100 µM] (active). The growth in the assay with CAKI-1 renal was -58.4% [100 µM] (active); in the assay on A498 renal it was -15.7% [100 µM] (active); in the assay on CCRF-CEM leukemia, 23.1% [100 µM]; in the assay on MOLT-4 leukemia, 2.24% [100 µM] (active); in the assay with SR leukemia it was 12.5% [100 µM]; in the assay on RPMI-8226 leukemia, -2.67% [100 µM] (active). For the same molecule, the growth was -69.7% [100 µM] (active) in the assay with OVCAR-8 ovarian; 2.17% [100 µM] (active) in the assay on OVCAR-5 ovarian; 12.4% [100 µM] with SK-OV-3 ovarian; -66.5% [100 µM] (active) with IGROV1 ovarian; -42.3% [100 µM] (active) with OVCAR-3 ovarian; -13% [100 µM] (active) in the assay with HS 578T breast. Besides, the growth in the assay on NCI/ADR-RES ovarian is -10.9% [100 µM] (active).
As to `Cn1cc(-c2noc(C(=O)c3cn(C)c4ncccc34)n2)c2ccccc21`, the growth with SK-MEL-2 melanoma is 107%; with EKVX NSCLC it was 60.6%; in the assay on SN12C renal, 95%; with UO-31 renal it was 75.9%; in the assay on TK-10 renal it was 26.5%; with ACHN renal, 98.6%. Moreover, the growth with CAKI-1 renal is 86.2%; with A498 renal, 69.9%; with CCRF-CEM leukemia, 98.1%; in the assay with MOLT-4 leukemia it was 95.6%; in the assay on SR leukemia it was 74.9%; in the assay with RPMI-8226 leukemia, 94.5%. Further, the growth was 102% in the assay with OVCAR-8 ovarian; 96.1% in the assay on OVCAR-5 ovarian; 57.7% with OVCAR-4 ovarian; 80.7% with IGROV1 ovarian; 88.5% in the assay on HS 578T breast; 92.3% in the assay with NCI/ADR-RES ovarian.
In the case of `CC1(C)CC[C@]2(C(N)=O)CC[C@]3(C)C(=CC[C@@H]4[C@@]5(C)C/C(=C/c6ccncc6)C(=O)C(C)(C)[C@@H]5CC[C@]43C)[C@@H]2C1`, the growth was -86% [100 µM] (active) with SK-MEL-2 melanoma; -52.8% [100 µM] (active) in the assay on EKVX NSCLC; -78.1% [100 µM] (active) with SN12C renal; -98.1% [100 µM] (active) in the assay with UO-31 renal; -89.5% [100 µM] (active) in the assay on TK-10 renal; -82.5% [100 µM] (active) in the assay with ACHN renal. The growth is -58.3% [100 µM] (active) in the assay with CAKI-1 renal; -80.4% [100 µM] (active) in the assay with A498 renal; -10% [100 µM] (active) in the assay with CCRF-CEM leukemia; -13.6% [100 µM] (active) with MOLT-4 leukemia; 2.61% [100 µM] (active) with SR leukemia; -29.1% [100 µM] (active) in the assay with RPMI-8226 leukemia. Besides, the growth with OVCAR-8 ovarian was -28.6% [100 µM] (active); in the assay with OVCAR-5 ovarian, -81.9% [100 µM] (active); in the assay with SK-OV-3 ovarian it was -45.7% [100 µM] (active); in the assay with IGROV1 ovarian, -72.3% [100 µM] (active); in the assay with OVCAR-3 ovarian it was -69.5% [100 µM] (active); in the assay on HS 578T breast it was -22.1% [100 µM] (active). Besides, the growth in the assay with NCI/ADR-RES ovarian is -48% [100 µM] (active).
Consider `Brc1ccc2c(c1)CN(C1CCCCC1)CO2`, for which the growth was 107% with SK-MEL-2 melanoma; 101% in the assay with EKVX NSCLC; 113% in the assay with SN12C renal; 78.9% in the assay on UO-31 renal; 111% in the assay on TK-10 renal; 98.9% in the assay on ACHN renal. The growth is 102% in the assay on CAKI-1 renal; 100% in the assay with A498 renal; 107% in the assay with CCRF-CEM leukemia; 99.7% in the assay with MOLT-4 leukemia; 96.3% in the assay on SR leukemia; 103% in the assay on RPMI-8226 leukemia. Moreover, the growth is 114% in the assay with OVCAR-8 ovarian; 97.9% in the assay with OVCAR-5 ovarian; 92.3% in the assay on SK-OV-3 ovarian; 107% with IGROV1 ovarian; 116% in the assay with OVCAR-3 ovarian; 91.7% in the assay with HS 578T breast. Besides, the growth with NCI/ADR-RES ovarian is 97.5%.
